# Laboratory results as given in PubChem BioAssay AID1030 (National Center for Advancing Translational Sciences (NCATS), 2008).
# The campaign covered roughly 220,000 compounds. About 16,000 (7.3%) were called active. Where a call stands in place of a potency, no number is given. Another 25% or so got no clear call; they are omitted. This excerpt belongs to a sample that is enriched for actives. A number with no mark means an inactive call. The call rests on the fitted dose curve; in most records, active means well fitted inhibition curve with a large enough effect (not every such curve was filed as active); inconclusive means small, poorly fitted or top-dose-only effect, or another doubt; inactive means no such curve, though single readings can be large or run the other way.
# Biological target: Aldehyde dehydrogenase 1A1 (Homo sapiens) (UniProt P00352)
# Assay: qHTS Assay for Inhibitors of Aldehyde Dehydrogenase 1 (ALDH1A1)
# Settings: Purified ALDH1A1, NADH fluorescence, propionaldehyde substrate; series mostly up to 75.3 µM
# Potency means the concentration at half of the fitted maximal effect.
# Aldehyde dehydrogenase 1A1 (Homo sapiens), sequence (P00352 whole entry, looked up): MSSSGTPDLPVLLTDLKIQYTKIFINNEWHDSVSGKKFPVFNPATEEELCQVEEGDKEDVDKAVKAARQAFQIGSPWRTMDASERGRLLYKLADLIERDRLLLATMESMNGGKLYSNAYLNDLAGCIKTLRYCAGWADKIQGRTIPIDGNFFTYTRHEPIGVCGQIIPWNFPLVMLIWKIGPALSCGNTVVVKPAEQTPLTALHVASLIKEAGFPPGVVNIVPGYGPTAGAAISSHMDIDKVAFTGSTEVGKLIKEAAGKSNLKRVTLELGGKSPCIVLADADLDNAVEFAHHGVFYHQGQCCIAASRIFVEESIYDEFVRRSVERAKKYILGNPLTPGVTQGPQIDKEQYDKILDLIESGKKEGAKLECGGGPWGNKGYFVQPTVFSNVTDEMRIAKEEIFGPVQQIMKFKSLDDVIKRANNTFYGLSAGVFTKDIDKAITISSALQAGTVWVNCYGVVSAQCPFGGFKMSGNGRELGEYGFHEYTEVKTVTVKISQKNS
SMILES,Potency,"activity, negative = inhibition"
CN1/C(=C\C(=O)c2cccnc2Cl)C(C)(C)c2ccccc21,inactive,–
Cc1ccc(C)c(NC(=S)NCC(c2cccnc2)N2CCOCC2)c1 (centres undefined),inactive,–
CCC1(C)Cc2c(sc3[nH]c(=S)n(Cc4ccccc4)c(=O)c23)CO1 (centres undefined),inactive,–
Cc1ccc(Nc2nc(-c3sc(NC(=O)c4ccccc4)nc3C)cs2)cc1,20 µM (active),–
O=C(CNS(=O)(=O)c1ccccc1)NCC(=O)OCc1ccccc1F,inactive,–
CCCSc1nc2c(c(=O)n(C)c(=O)n2C)n1Cc1ccc(C)cc1,25.1 µM (active),–
CN(C)/N=C/c1cn(-c2ccccc2)nc1-c1cccnc1,inactive,–
CC(=O)c1nc(N2C(=O)C3CC=C(C)CC3C2=O)sc1C (centres undefined),2.51 µM (active),–
CCC1(C)Cc2c(sc3nnn(CC(=O)Nc4ccc(Cl)cc4)c(=O)c23)CO1 (centres undefined),inactive,–
COc1ccc(C(=O)Nc2ccc(S(=O)(=O)NC(C)C)cc2)cc1,inactive,–
O=C(c1ccc(F)cc1)n1c(=S)nc2ccccn21,25.1 µM (active),–
Cc1ccc(/C=N\n2c(-c3ccccc3)n[nH]c2=S)s1,inactive,–
COCCCNC(=S)NC(=O)c1ccccc1,inactive,–
COc1cccc(Cn2c(=O)cnc3cncnc32)c1,2.51 µM (active),–
COc1cc(C2CC(=O)N3CN(Cc4ccccc4)CSC3=C2C#N)ccc1OCc1ccccc1 (centres undefined),10 µM (active),–
COc1ccc(C2c3[nH]c4ccccc4c3CCN2CCCn2cccn2)cc1C (centres undefined),inactive,–
Cc1ccc(NC(=O)O[C@@H]2C(=O)c3cc(Br)ccc3O[C@H]2c2ccc3c(c2)OCO3)cc1Br,inactive,–
CCCSc1nsc(N)n1,20 µM (active),–
CCc1nnc(NS(=O)(=O)c2ccc(NC(=S)NC(=O)/C=C/c3cccs3)cc2)s1,12.6 µM (active),–
O=c1c2ccccc2nc(CSc2nnnn2-c2ccccc2)n1-c1ccccc1,inactive,–
C=CCn1c(CC(=O)Nc2cccc(OC)c2)nnc1SCC(=O)NC1CCCCC1,inactive,–
CCOCCCNC(=O)c1c[nH]c2cc(C)ccc2c1=O,inactive,–
CCCCCCCC/C=C\CCCCCCCC(=O)NCC(=O)O,inactive,–
CCn1c(CNc2ccc(OC)cc2)nnc1SCC(=O)c1ccc(OC)cc1,0.199 µM (active),–
COc1cccc(NC(=O)c2nn(-c3ccc(OC)cc3OC)c(=O)c3ccccc23)c1,inactive,–
CCOc1ccc(C(=O)NC(=S)Nc2ccc(NC(=O)C(C)C)cc2)cc1[N+](=O)[O-],inactive,–

SMILES,Potency,"activity, negative = inhibition"
Cn1c(-c2ccc(F)cc2)cnc1SCC(=O)NCc1ccco1,22.4 µM (active),–
O=C(CCC1CCCN(C(=O)Cc2ccc(F)cc2)C1)N1CCN(c2ccccn2)CC1 (centres undefined),inactive,–
O=P(O)(O)C(O)c1ccc2ccccc2c1 (centres undefined),inactive,–
Cc1ccc2c(C(=O)CN3CCCC3)c(C)[nH]c2c1,inactive,–
C/C(=N/N1CCN(Cc2cccc3ccccc23)CC1)c1cccnc1,inactive,–
CCN(CC)C(=O)C(=O)Nc1cccc(Br)c1,inactive,–
CCOC(=O)C1(Cc2ccccc2C(F)(F)F)CCN(C(=O)c2cc(C)n(C)n2)CC1,inactive,–
CCN(CCCNC(=O)CCn1c(=O)[nH]c2ccsc2c1=O)c1ccccc1,inactive,–
COc1ccc2[nH]cc(CCNc3nc(-c4cccc(NS(C)(=O)=O)c4)nc4ccccc34)c2c1,inactive,–
O=C(CCS(=O)(=O)c1ccccc1Cl)Nc1ccc(S(=O)(=O)Nc2ncccn2)cc1,inactive,–
CCC(C)CN1CCC(CO)(Cc2ccccc2Cl)CC1 (centres undefined),inactive,–
COc1ccc(Cl)cc1N(CC(=O)N1CCCCC1)S(C)(=O)=O,inactive,–
O=C(O)/C=C/c1ccc(S(=O)(=O)N2CCCCCC2)cc1,inactive,–
Cc1cc(C)cc(C(=O)N(CCc2ccccc2)C2=CC3CCC(C2)N3C)c1 (centres undefined),inactive,–
O=C(CSc1nnc(-c2ccccc2)o1)N1CCOCC1,inactive,–
N=C(N)SCc1cccc2ccccc12,inactive,–
CN(C)/C=C1/Nc2ccccc2C1=O,25.1 µM (active),–
CCOc1ccc(N2C(=O)CN(c3cccc4ccccc34)C2=S)cc1,inactive,–
N#Cc1c(N)sc2c1CCN(C(=O)OCc1ccccc1)C2,10 µM (active),–
O=C(Cc1ccc(F)cc1)N1CCN=C1SCc1cccc([N+](=O)[O-])c1,inactive,–
O=C(Nc1ccccc1)c1cc2ccccc2[nH]1,inactive,–
CCN(CC)CCCNC(=O)Cn1cnc2sc(C)c(S(=O)(=O)N3CCN(c4ncccn4)CC3)c2c1=O,inactive,–
C/C(Cl)=C\Cn1c(Nc2cccc(C)c2)nc2c1c(=O)n(C)c(=O)n2C,20 µM (active),–
O=C1CCCCC(=O)c2ccccc2N1,inactive,–
O=C(Cn1cnc2c(nnn2-c2ccccc2)c1=O)N1CCC(Cc2ccccc2)CC1,inactive,–
CN1CCN(CC(=O)Nc2cccc([N+](=O)[O-])c2)CC1,inactive,–

SMILES,Potency,"activity, negative = inhibition"
CSc1ccc(/C=N/N2CCN(Cc3ccccc3Cl)CC2)cc1,inactive,–
CC(C)(C)NC(=O)CSC(=Nc1ccccc1F)NC#N,1.26 µM (active),–
CCOC(=O)C1CCCN(C(=O)c2cccc(S(=O)(=O)N3CCOCC3)c2)C1 (centres undefined),inactive,–
Cc1cccc(NC(=S)Nc2ccc(Br)cc2)c1,inactive,–
CCCCOc1ccc(C(=O)NCc2ccco2)cc1,inactive,–
CCc1ccc(-n2c(=S)sc3c(=O)n(-c4ccccc4OC)c(=S)[nH]c32)cc1,12.6 µM (active),–
Cc1ccc(NC(=O)CNCc2ccccn2)cc1S(=O)(=O)N(C)C,inactive,–
O=C(CSc1ncnc2c1nnn2Cc1ccc(F)cc1)NC1CCCC1,inactive,–
Cc1cc(C)n2nc(SCC(=O)NC(=O)NCc3ccco3)nc2n1,inactive,–
CC(=O)Oc1ccccc1C1=NN(C(C)=O)C(c2ccccc2)C1 (centres undefined),inactive,–
Cc1cccc(C)c1Nc1nnc(SCC(=O)Nc2sccc2C#N)s1,inactive,–
O=C(NC1CCCCC1)C1c2ccccc2C(=O)N1Cc1ccco1 (centres undefined),inactive,–
O=C(C/C(=N\NC(=O)c1ccccc1Br)C(F)(F)F)c1cccs1,inactive,–
O=C(Nc1ccncc1)c1cc(-c2ccccn2)nc2ccc(Br)cc12,inactive,–
CC1CCN(C(=S)c2cccc(O)c2)CC1,31.6 µM (active),–
CCN1CCC(=NNC(=O)c2ccc(C)c([N+](=O)[O-])c2)CC1,4.47 µM (active),–
COC(=O)C(C(=O)OC)C1c2ccccc2C=C(C2CC2)N1C(=O)OC (centres undefined),inactive,–
O=S1(=O)CCN2C(=N1)SC1=C2CCN(Cc2ccccc2)C1,inactive,–
COc1ccc(-c2nn(-c3ccccc3)cc2/C=C\C(=O)Nc2ccc(C(=O)O)cc2)cc1,inactive,–
Oc1ccccc1CNCc1ccccc1O,–,-6.72% [at 13.5 µM]
O=C(CC1C(=O)NCCN1CC(c1ccccc1)c1ccccc1)NCCc1cn[nH]c1 (centres undefined),14.1 µM (active),–
Cc1ccc(S(=O)(=O)CCC(=O)OCc2ccccc2)cc1,inactive,–
Cc1ccc(-c2cc(=O)c3ccc(F)cc3[nH]2)cc1,inactive,–
COc1ccc(-c2ccc(OC(=O)NC3CCS(=O)(=O)C3)cc2)cc1 (centres undefined),inactive,–
COc1ccc(NC(=O)CSc2nc(C)cs2)cc1,inactive,–
C1CC1Cc1noc(CN2CCN(CC3CC3)CC2)n1,inactive,–

SMILES,Potency,"activity, negative = inhibition"
N#CCSc1nc2ccccc2c(=O)n1-c1ccccc1,12.6 µM (active),–
CC(C)C(=O)Nc1cccc(NC(=O)c2ccc([N+](=O)[O-])cc2Cl)c1,inactive,–
CCn1c(COc2c(C)cccc2C)nnc1SCc1nc2ccccc2c(=O)[nH]1,inactive,–
CCC(C)NC(=O)c1nn(C)c(=O)c2ccccc12 (centres undefined),inactive,–
COc1ccc2c(c1)CCC/C2=N\OC(=O)c1ccccc1F,inactive,–
CCc1ccc(NC(=O)CSc2nc3ccccc3c(=O)n2CCN2CCOCC2)cc1,inactive,–
O=C1CN(C(=O)COC(=O)c2cnc(Cl)c(Cl)c2)c2ccccc2N1,1.26 µM (active),–
COc1ccc(-c2nc(CS(=O)CC(=O)N3CCc4ccccc4C3)c(C)o2)cc1 (centres undefined),25.1 µM (active),–
Cc1ccc(C(NC(=O)N2CCCC2)C(Cl)(Cl)Cl)cc1F (centres undefined),inactive,–
CCCC(C)C(=O)NCc1ccncc1 (centres undefined),inactive,–
COC(=O)c1ccc(NC(=O)c2cc(Cl)ccc2OC)cc1,inactive,–
O=C(COC(=O)c1ccccc1F)Nc1cc(S(=O)(=O)N2CCOCC2)ccc1N1CCCC1,inactive,–
CC(=O)Nc1ccc(NC(=O)COc2ncnc3ccccc23)cc1,inactive,–
CC(CNC(=O)c1ccc(Br)o1)NC(=O)c1ccc(Br)o1 (centres undefined),28.2 µM (active),–
Cc1ccc(CN2CCN(Cc3ccccc3-c3ccco3)CC2CCO)o1 (centres undefined),inactive,–
COC(=O)c1ccc(NC(=S)Nc2cccc(C)n2)cc1,inactive,–
O=C(Nc1ccc(N2CCOCC2)cc1)c1ccc2c(c1)OCO2,inactive,–
Cc1cccc(CSc2nnc(C)c(=O)n2N)c1,inactive,–
CCCN(CCC)S(=O)(=O)c1ccc(C(=O)NNC(=O)c2cc(OC)c(OC)c(OC)c2)cc1,inactive,–
O=C(CN1CCN(Cc2ccc(F)cc2Cl)C1=O)NCc1cccs1,inactive,–
O=C(CCN1C(=O)c2ccncc2C1=O)Nc1cc(F)ccc1F,inactive,–
CN(C)c1nnnn1-c1ccc(Cl)cc1,inactive,–
CN(C)CC(C)(C)CNC(=O)c1cc(Br)cc(Br)c1O,inactive,–
COc1ccc(C(=O)Nc2ccc(F)cc2F)cc1,inactive,–
Cc1cc(=O)oc2c1c(C)nn2-c1ccc(Cl)cc1,inactive,–
CCC(=O)Nc1ccc(Nc2nc(Cl)nc(Nc3ccc(NC(=O)CC)cc3)n2)cc1,inactive,–
